The list is not random: actives were taken first. Their share in the collection is about 19%.
HT1080-NT tox – kills 2HG-producing HT-1080-NT fibrosarcoma cells | HT-1080-NT fibrosarcoma viability, CellTiter-Glo ATP luminescence, 48 h | Potency, µM (doses to about 46.1 µM), without a hit: at the highest dose activity, negative = less viability, hits mostly cytotoxic | actives 1.6% (n = 360,000) | AID 686970;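 note: NT is the 2HG producing partner of a matched IDH1 knockdown line; 0% = DMSO-treated cells and -100% = media-only wells without cells; nearly all actives have a fitted effect of over 55% in size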
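Luminescent CellTiter-Glo readout after 48 hours of compound exposure at 37 degrees C defined viability of HT-1080-NT cells. Activity was normalized to DMSO wells and cell-free media wells; concentration-response curves were fitted and assigned curve classes.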
TDP1 cell CPT – growth inhibition of DT40 Tdp1-/-;hTDP1 cells with camptothecin (screen for TDP1 inhibitors). actives 12% (n = 420,000). Potency, µM (series often up to 46.2 µM), for the others: at the top dose activity change, negative = growth inhibition, usual class: inhibitors. chicken DT40 Tdp1-/-;hTDP1 cells + 20 nM CPT, ATP luminescence, 48 h; note: nearly all actives have a fitted effect of over 55% in size
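Cell growth measured by CellTiter-Glo luminescence after a minimum 48 h, 37 C compound exposure with 20 nM CPT in Tdp1-knockout DT40 cells stably expressing hTDP1, seeded 400/well; qHTS titration format.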
KB-V1 MDR tox – kills drug-selected multidrug resistant KB-V1 cells | actives 3.4% (n = 400,000) | AID 1347076 | KB-V1 MDR cells viability, CellTiter-Glo, 72 h | Potency, µM (series often up to 46.1 µM), usual class: cytotoxic; note: nearly all actives have a fitted effect of over 60% in size
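Compound-treated KB-V1 multidrug-resistant cells, 72 h, 37 degrees C; viability by CellTiter-Glo. Fitted qHTS curves give the values.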
KB-3-1 tox – KB-3-1 parental cell cytotoxicity. KB-3-1 viability, CellTiter-Glo ATP luminescence, 72 h. Potency, µM (titrated, usually from 46.1 µM), hits mostly cytotoxic. actives 1.4% (n = 400,000). AID 1347075; note: nearly all actives have a fitted effect of over 60% in size
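Multi-concentration cytotoxicity screen in KB-3-1 cells grown in DMEM lacking phenol red with 10% FBS. After 72 h at 37 °C with compound, ATP-dependent luminescence was recorded.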
TDP1 cell noCPT – qHTS for Inhibitors of human tyrosyl-DNA phosphodiesterase 1 (TDP1): qHTS in cells in absence of CPT; Potency, µM (doses to about 46.2 µM), inactives show at the top dose activity change, negative = growth inhibition, most hits filed as inhibitors; AID 686978, 2013; actives 15% (n = 420,000); DT40 Tdp1-/- hTDP1 cells, no CPT, ATP luminescence, 48 h; note: nearly all actives have a fitted effect of over 55% in size
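DT40 Tdp1-/-;hTDP1 cells, no CPT (DMSO vehicle only), 400 cells/well; compounds pin-transferred; ≥48 hr, 37 °C; CellTiter-Glo 30 min RT dark, luminescence read.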
HT1080 IDH1KD tx – HT-1080 IDH1 knockdown cell toxicity (counter line); HT-1080 IDH1 knockdown viability, ATP luminescence, 48 h; Potency, µM (top dose mostly 46.1 µM), for the others: top-dose activity, negative = toxicity, usual class: cytotoxic; actives 2% (n = 360,000);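 note: 0% = DMSO wells and -100% = cell-free medium wells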
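Knockdown cells (IDH1KD HT-1080) received compounds 2 h after plating at 750 cells/well and were kept 48 h at 37 °C in 5% FBS RPMI. A CellTiter-Glo luminescence read gave % activity for curve fitting.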
* hit, by the source's call. Calls come from the whole dose curve; as a rule, active = well fitted curve in the direction sought with a large enough effect; inconclusive = small, poorly fitted or top-dose-only effect, or another doubt; inactive = no such curve, though single readings can be large; an effect the other way counts as inactive or inconclusive. Unless noted, % is set by controls: 0 for no effect and ±100 for the full control effect; potency is the fitted concentration of half-maximal effect.

Screening O=C1C2C3CC4C5C3C1C5C1(SCCS1)C42 (configuration not stated) returned HT1080-NT tox 0%, TDP1 cell CPT -4%, KB-V1 MDR tox inactive, KB-3-1 tox inactive, TDP1 cell noCPT -4% and HT1080 IDH1KD tx -1%.
`CC(=O)c1ccc(NC(=O)c2ccc3c(=O)n4c(nc3c2)CCCCC4)cc1` gave HT1080-NT tox -11%, TDP1 cell CPT inconclusive, KB-V1 MDR tox inconclusive, KB-3-1 tox inactive, TDP1 cell noCPT inconclusive and HT1080 IDH1KD tx -1%.
Screening CCOC(=O)N(C)c1c(CC)nc2c(OCC(=O)C(C)(C)C)cccn12 returned HT1080-NT tox 4%, TDP1 cell CPT -22%, KB-V1 MDR tox inactive, KB-3-1 tox inactive, TDP1 cell noCPT -20% and HT1080 IDH1KD tx 20%.
Screening CCC(C)(C)NC(=O)c1cc(S(=O)(=O)N2CCc3ccccc32)cn1C returned HT1080-NT tox -3%, TDP1 cell CPT 21µM*, KB-V1 MDR tox inconclusive, KB-3-1 tox inconclusive, TDP1 cell noCPT 15µM* and HT1080 IDH1KD tx -3%.
CCC1([N+](=O)[O-])COC(c2ccc(Cl)cc2)OC1 (configuration not stated) was read as HT1080-NT tox -3%, TDP1 cell CPT -26%, KB-V1 MDR tox inactive, KB-3-1 tox inactive, TDP1 cell noCPT -24% and HT1080 IDH1KD tx 2%.
For CN1CCN(C(=O)C2CCN(S(=O)(=O)c3ccc4c(c3)oc(=O)n4C)CC2)CC1 the results were HT1080-NT tox -1%, TDP1 cell CPT -7%, KB-V1 MDR tox inactive, KB-3-1 tox inactive, TDP1 cell noCPT -1% and HT1080 IDH1KD tx 0%.
Cc1nc(N2CCN(S(=O)(=O)c3ccc(Br)cc3)CC2)c2c(C)c(C)sc2n1 was read as HT1080-NT tox -21%, TDP1 cell CPT 21µM*, KB-V1 MDR tox inactive, KB-3-1 tox inconclusive, TDP1 cell noCPT inconclusive and HT1080 IDH1KD tx -1%.
Cc1cc(OCCn2c(C3CC(=O)N(Cc4ccc(F)cc4)C3)nc3ccccc32)ccc1Cl (configuration not stated) was read as TDP1 cell CPT inconclusive, KB-V1 MDR tox inactive, KB-3-1 tox inactive and TDP1 cell noCPT 26µM*.
`CCN(CC)S(=O)(=O)c1cccc(NC(=O)c2cc(-c3cccs3)nn2-c2ccccc2)c1` gave HT1080-NT tox 12%, TDP1 cell CPT 21µM*, KB-V1 MDR tox 3.7µM*, KB-3-1 tox inactive, TDP1 cell noCPT 15µM* and HT1080 IDH1KD tx 0%.
Cc1ccc(C2Cc3cc(O)c(O)cc3CN2)cc1 (configuration not stated) was read as HT1080-NT tox inconclusive, TDP1 cell CPT 15µM*, KB-V1 MDR tox inactive, KB-3-1 tox inactive, TDP1 cell noCPT 16µM* and HT1080 IDH1KD tx inconclusive.
Screening Cc1ccccc1-c1cc(NCc2ccccc2)ncn1 returned TDP1 cell CPT 15µM* and TDP1 cell noCPT 21µM*.
`COc1ccc([N+](=O)[O-])cc1NC(=O)CCS(=O)(=O)c1ccc(Br)cc1` gave HT1080-NT tox 1%, TDP1 cell CPT -14%, KB-V1 MDR tox inconclusive, KB-3-1 tox inactive, TDP1 cell noCPT -17% and HT1080 IDH1KD tx 1%.
COc1ccccc1N1CCN(CCn2c(=O)c3c(c4ccccc4n3C)n(C)c2=O)CC1 was read as TDP1 cell CPT 6% and TDP1 cell noCPT -5%.
`COc1ccccc1CN1CCN(Cc2nc(-c3ccc(C)cc3)oc2C)CC1` gave HT1080-NT tox -4%, TDP1 cell CPT 21µM*, KB-V1 MDR tox inactive, KB-3-1 tox inactive, TDP1 cell noCPT inconclusive and HT1080 IDH1KD tx -2%.
For C=CCNC(=O)c1onc(CSc2ccc(F)c(F)c2)c1C(=O)NCC=C the results were HT1080-NT tox -20%, TDP1 cell CPT 3%, KB-V1 MDR tox inactive, KB-3-1 tox inactive, TDP1 cell noCPT 3% and HT1080 IDH1KD tx -3%.

Screening results (PubChem BioAssay)
